# An excerpt weighted towards active compounds, which were near 2.9% of everything screened.
# POLB inh: qHTS Assay for Inhibitors of DNA Polymerase Beta; P06746; Pol beta primer extension/strand displacement, fluorescence kinetic; Potency, µM (highest dose often 114 µM), for the others: at the top dose activity change, negative = inhibition, most hits filed as inhibitors; hit rate 1.3% among 340,000; AID 485314, 2010; note: potency is the fitted concentration of half-maximal effect; % is set by controls: 0 for no effect and ±100 for the full control effect
#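 Human Pol beta at 10 nM; strand-displacement substrate 50 nM final. Compound exposure 15 min at room temperature before start, reaction 10 min at room temperature.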
# Pol eta inh-1: qHTS for Inhibitors of Polymerase Eta; DNA polymerase eta (Homo sapiens), Q9Y253; recombinant Pol eta, fluorescent DNA replication assay; Potency, µM (doses to about 114 µM), without a hit: top-dose activity change, negative = inhibition, usual class: inhibitors; hit rate 1.2% among 390,000; AID 588591, 2011; note: potency is the fitted concentration of half-maximal effect; % is set by controls: 0 for no effect and ±100 for the full control effect
#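 Fluorescent replication assay: 50 nM final substrate added after a 15 min room-temperature compound preincubation with 10 nM enzyme. Signal taken at 0 min and again at 10 min.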
# POLI inh: qHTS for Inhibitors of Polymerase Iota; Potency, µM (doses to about 115 µM), without a hit: top-dose activity, negative = inhibition, hits mostly inhibitors; AID 588590, 2011; hit rate 1% among 390,000; DNA polymerase iota (Homo sapiens), Q9UNA4; Pol iota fluorescent replication assay, 10 min; note: potency is the fitted concentration of half-maximal effect
#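 Pol iota at 10 nM preincubated 15 min with compounds at room temperature; reaction started with fluorescent substrate, 50 nM final. Fluorescence read kinetically at 0 and 10 min; buffer-only wells as negative control.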
# PI5P4Ka inh: qHTS for Inhibitors of phosphatidylinositol 5-phosphate 4-kinase (PI5P4K) | hit rate 1.2% among 330,000 | max response, % | PI5P4Kalpha enzyme, ADP-Glo luminescence, 60 min; stronger effect = lower value; active = max response of -50% or lower; inconclusive = between -30% and -50%; inactive = -30% or higher; note: value at the top dose of about 77 µM; % is set by controls: 0 for no effect and ±100 for the full control effect
#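 Enzyme plus substrate dispensed, test compounds pinned in, then ATP (5 microM final) added. After 60 min at RT, ADP-Glo reagent 1 for 45 min and reagent 2 for 30 min preceded luminescence imaging.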
# Pol kappa inh-1: qHTS for Inhibitors of Polymerase Kappa; DNA polymerase kappa (Homo sapiens), Q9UBT6; purified Pol kappa, fluorescent DNA synthesis assay, 10 min; Potency, µM (titrated, usually from 107 µM), inactives show top-dose activity, negative = inhibition, hits mostly inhibitors; hit rate 0.53% among 400,000; AID 588579, 2011; note: potency is the fitted concentration of half-maximal effect; % is set by controls: 0 for no effect and ±100 for the full control effect
#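 Kinetic fluorescence screen: compound preincubated 15 min RT with 10 nM enzyme; 50 nM substrate (final) initiates; reads at 0/10 min.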
# 12-LOX inh: Primary qHTS assay for inhibitors of human arachidonate 12S-lipoxygenase (ALOX12): Round 2 | purified 12hLO, xylenol orange hydroperoxide absorbance | hit rate 1.1% among 580,000 | AID 1671190, 2021 | Potency, µM (top dose mostly 108 µM), for inactives: top-dose activity change, negative = inhibition, most hits filed as inhibitors; note: potency is the fitted concentration of half-maximal effect; % is set by controls: 0 for no effect and ±100 for the full control effect
#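 Purified human 12hLO (150 nM final) in 25 mM Hepes, 0.01% Triton X-100, pH 7.0 was preincubated 15 min at room temperature with compound. Then 40 uM arachidonic acid was added, 30 min. Hydroperoxide was read by Fe-XO absorbance ratio 573/405 nm.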
# PGK validate: qHTS for inhibitors of Phosphogylcerate Kinase: Hit Validation Screen; shares compounds with Pol kappa inh-1; TbPGK coupled GAPDH assay, Kinase-Glo luminescence; Potency, µM (titrated, usually from 57.5 µM), inactives show at the highest dose activity change, negative = inhibition, usual class: inhibitors; hit rate 79% among 500; note: potency is the fitted concentration of half-maximal effect; % is set by controls: 0 for no effect and ±100 for the full control effect; nearly all actives have a fitted effect of over 65% in size
# Pol iota confirm: qHTS for Inhibitors of Polymerase Iota: Confirmatory Assay for Cherry-picked Compounds; Potency, µM, usual class: inhibitors; AID 720496, 2013; hit rate 77% among 1,500; shares compounds with Pol kappa inh-1; Pol iota primer extension, TAMRA/BHQ fluorescence; note: potency is the fitted concentration of half-maximal effect
# Pol kappa inh-2: qHTS for Inhibitors of Polymerase Kappa: Confirmatory Assay for Cherry-picked Compounds. shares compounds with Pol eta inh-1. purified Pol-kappa, fluorescent strand-displacement substrate. Potency, µM, most hits filed as inhibitors. hit rate 76% among 920. AID 720501, 2013; note: potency is the fitted concentration of half-maximal effect
# Pol eta inh-2: qHTS for Inhibitors of Polymerase Eta: Confirmatory Assay for Cherry-picked Compounds | Pol eta primer extension, TAMRA/BHQ fluorescence, 10 min | shares compounds with Pol eta inh-1 | AID 720502, 2013 | Potency, µM, usual class: inhibitors | hit rate 64% among 2,600; note: potency is the fitted concentration of half-maximal effect
# Starred values were filed as active, the others as inactive; ? = inconclusive; · = no result shown; [ ] = another dose, or the depositor's remark. Unless noted, calls come from the whole dose curve; as a rule, active = well fitted curve in the direction sought with a large enough effect; inconclusive = small, poorly fitted or top-dose-only effect, or another doubt; inactive = no such curve, though single readings can be large; an effect the other way counts as inactive or inconclusive.
SMILES,POLB inh,Pol eta inh-1,POLI inh,PI5P4Ka inh,Pol kappa inh-1,12-LOX inh,Pol iota confirm,Pol eta inh-2,others
O=C1NN(c2ccc(Cl)c(Cl)c2)C(=O)/C1=C/c1ccc(-c2ccccc2C(=O)O)o1,32µM*,20µM*,5µM*,-58*,40µM*,?,19*,30*,Pol kappa inh-2=17*
O=c1[nH]nc(Sc2ncc([N+](=O)[O-])s2)n1-c1ccc2c(c1)OCCO2,·,·,·,·,·,-25%[57.4 µM],·,·,
C/C=C/C=C/C(=O)[C@@H]1[C@@H]([C@]2(C)OC(=O)C(C)=C2O)[C@H]2/C(=C(O)/C=C/C=C/C)C(=O)[C@]1(C)C(=O)C2(C)O (some centres undefined),-20%,2.5µM*,2.8µM*,?,8.9µM*,?,12*,4.3*,
COc1ccc2c(c1)CC/C(=C/c1cc(OC)c(OC)c(OC)c1)C2=O,12%,-19%,23%,1,5%,19%,·,·,
S=C(NCc1ccco1)N1CCN(c2cccc(Cl)c2)CC1,20%,-7%,-29%,6,-15%,?,·,·,
CC(C)c1nc(SCC(=O)Nc2nccs2)c2ccccc2n1,25µM*,32µM*,?,-3,-24%,-2%,53*,76*,
COCCNC(=O)Cn1cc(S(=O)(=O)Cc2ccc(C)cc2)c2ccccc21,·,·,·,·,·,4%,·,·,
Nc1nccnc1C(=O)NCC1CCC1,·,·,·,·,·,-48%,·,·,
O=[N+]([O-])c1cccc(-c2csc(N/N=C/c3cccc(O)c3)n2)c1,1%,-6%,45µM*,?,79µM*,-25%,38*,27*,
O=C(CC1Nc2cccc3cccc(c23)NC1=O)Nc1ccccc1 (centres undefined),3%,-18%,51%,?,-9%,?,·,·,
COc1ccc2cc(C(=O)N(C)CC(=O)Nc3c(C)cc(C)cc3C)c(C)nc2c1,·,·,·,·,·,-3%,·,·,
COC(=O)c1ccc(N2NC(=O)/C(=C/c3ccc(-c4ccc(Cl)c(C(=O)O)c4)o3)C2=O)cc1,22µM*,3.2µM*,8.9µM*,?,28µM*,?,27*,7.6*,Pol kappa inh-2=4.7*
Cn1cccc1CC(=O)N/N=C/C=C/c1ccco1,25µM*,?,18µM*,-55*,35µM*,?,67*,?,Pol kappa inh-2=38*
Cc1csc(NC(=O)CSc2nncn2C)n1,-19%,-7%,-12%,5,2%,57%,·,·,
Cc1cc(C=O)c(C)n1-c1cccc(C(=O)O)c1,14µM*,4µM*,18µM*,-5,79µM*,-15%,34*,21*,
COc1ccc(-n2c(SCC(=O)Nc3nccs3)nnc2-c2ccc(Cl)cc2)cc1,·,?,13%,-16,0%,-8%,?,·,
CCOc1ccc(-c2c(C(=O)N/N=C/c3cccnc3)nnn2-c2nonc2N)cc1,?,?,22µM*,2,?,16%,?,·,
Nc1ccc(O)c2c1C(=O)c1ccccc1C2=O,2.8µM*,8.9µM*,40µM*,-97*,28µM*,?,19*,21*,PGK validate=12µM*;Pol kappa inh-2=3.4*
COc1ccc(Nc2nc(-c3ccccc3O)nc3ccccc23)cc1,2%,0%,109%,11,-8%,17%,·,·,
CC(=O)N/N=C/c1cc(Cl)ccc1OCCOCCOc1ccc(C)cc1,·,·,·,·,·,-40%,·,·,
COc1ccc(/C=C/C(=O)Sc2ccc(Cl)cc2)cc1,·,·,·,·,·,18%,·,·,

# High-throughput results from PubChem BioAssay.
